Measured values as given in PubChem BioAssay (NCI).
About 83,000 compounds went through this panel and 20% of them were active in at least one assay; those are over-represented in the sample as a whole.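 Plates (96-well) were seeded with cells, treated with compound at one concentration, and incubated for 48 hours before percent growth was determined.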 Values without a mark were called inactive. The source made the active and inactive calls. How the source made its calls: active means growth percent below 10; inactive means the rest.

Key:
Assay in all cases: NCI-60 one-dose screen, 48 h (100 = growth as untreated, 0 = no growth, -100 = all killed)
Details in all cases: 10 µM unless noted
BT-549 breast = test system: BT-549 breast
MDA-MB-435 melanoma = test system: MDA-MB-435 melanoma
SW-620 colon = test system: SW-620 colon
MCF7 breast = test system: MCF7 breast
HCT-116 colon = test system: HCT-116 colon
HCC-2998 colon = test system: HCC-2998 colon
KM12 colon = test system: KM12 colon

| Compound | growth (BT-549 breast) | growth (MDA-MB-435 melanoma) | growth (SW-620 colon) | growth (MCF7 breast) | growth (HCT-116 colon) | growth (HCC-2998 colon) | growth (KM12 colon) |
| --- | --- | --- | --- | --- | --- | --- | --- |
| C[C@]12CC[C@@H]3c4ccc(O)c([N+](=O)[O-])c4CC[C@H]3[C@@H]1CC[C@@H]2NS(=O)(=O)c1ccc(C(F)(F)F)cc1 | 30.9% | 17.3% | 34.2% | 11.8% | 15.5% | 53.8% | 19.9% |
| S=C(c1ccccc1)N1CCN(c2cccc(Cl)c2)CC1 | 105% | 81.5% | 98.5% | 109% | 106% | 105% | 92.5% |
| COc1cc2c(c(OC)c1OC)-c1ccc(NN(C(=O)c3ccccc3)C(=O)c3ccccc3)c(=O)cc1[C@@H](NC(C)=O)CC2 (tested in a mixture with another compound) | 37.3% | -68.8% (active) | 17.1% | 24% | 12.1% | 6.05% (active) | 9.8% (active) |
| COC(=O)CCC1=C(CC(=O)OC)C(C)=N/C1=C\c1[nH]c(-c2ccc[nH]2)cc1OC | 52.3% | 17.3% | 21.5% | 3.83% (active) | 9.33% (active) | 33.7% | 28.1% |
| Cc1cc(Cl)ccc1Nc1nc(C(F)(F)F)ccc1C(=O)NCC(=O)N/N=C/c1c(Cl)cccc1Cl | 85.5% | 79.6% | 80.3% | 56.2% | 57.7% | 92.9% | 50.4% |
| COc1cccc(C2C(C#N)=C(N)Oc3cc(OC)ccc32)c1 (centres undefined) | 15.8% | -47.7% (active) | 26% | 17.1% | 7.04% (active) | 0.0782% (active) | 4.36% (active) |
| O=C(/C=C/c1cc2ccccc2[nH]c1=O)c1ccc(O)cc1 | 28% | 34.3% | -10.8% (active) | 14.7% | 12.9% | 93.1% | -8.87% (active) |
| O=C(CCc1nnc(Cn2cncn2)o1)c1nc2ccccc2[nH]1 | 112% | 103% | 113% | 91% | 111% | 112% | 114% |
| [O-]/[N+](=C\C=C\c1ccccc1)c1ccccc1 | 109% | 108% | 104% | 96.3% | 102% | 103% | 100% |
| COc1ccc(-c2cnnn2-c2cc(OC)c3c(c2)OCO3)cc1 | 34.8% | -57.5% (active) | 26.5% | 17.8% | 13.6% | -2.25% (active) | 11.8% |
| Nc1nc(SCC2(CCl)COC2)c2[nH]cnc2n1 | 91.2% | 107% | 99.8% | 86.4% | 105% | 97.7% | 108% |
| Cn1cnc([N+](=O)[O-])c1S(=O)(=O)Oc1ccc(Cl)cc1 | 103% | 78.8% | -31% (active) | 63.7% | -32.1% (active) | 83.1% | 84.9% |
| O=C(Nc1cccc(-n2cc(-c3ccncc3)c(-c3ccc(O)c(Cl)c3)n2)c1)Nc1ccc(Cl)c(C(F)(F)F)c1 | -12.6% (active) | -61.6% (active) | 8.96% (active) | -7.24% (active) | -8.62% (active) | 14.7% | -25.2% (active) |
| CCC1=C(c2ccc(OC)cc2)C(C)Oc2cc(OC(C)=O)ccc21 (centres undefined) | 95.4% | 40.7% | 90.5% | 82.4% | 74.5% | 107% | 77.7% |
| Cc1ccc(NC(=O)CSc2nnc3n(Cc4ccccc4)c(=O)c4c(C)c(C(N)=O)sc4n23)cc1 | 74.3% | 31.5% | 53.7% | 44.8% | 9.8% (active) | 34.3% | 51.2% |
| COc1ccc(COC(C)=O)cc1 | 99.7% | 111% | 98.8% | 102% | 107% | 114% | 104% |

| Compound | growth (BT-549 breast) | growth (MDA-MB-435 melanoma) | growth (SW-620 colon) | growth (MCF7 breast) | growth (HCT-116 colon) | growth (HCC-2998 colon) | growth (KM12 colon) |
| --- | --- | --- | --- | --- | --- | --- | --- |
| Cc1c(C(N)=O)sc2nc(SCC(=O)Nc3ccc(Cl)cc3)n(-c3ccccc3)c(=O)c12 | 69.1% | 112% | 128% | 104% | 103% | 109% | 118% |
| NCCCc1nnc(CCC(=O)c2nc3ccccc3[nH]2)o1 | 103% | 105% | 108% | 91.4% | 100% | 98.1% | 115% |
| COc1ccc2c(c1)C(=O)c1c-2c(=O)n(CCCCCCC(=O)NO)c2ccccc12 | 23.4% | -14.1% (active) | -27.4% (active) | 5.92% (active) | -55.8% (active) | -39.6% (active) | 10.9% |
| O=C(Nc1cccc2ccccc12)c1cc2c(cc1Br)OCO2 | 61% | 111% | 100% | 79.9% | 236% | 97.3% | 103% |
| COc1ccc2nc(-c3ccc(-n4cncc4-c4ccc(OC)c(N)c4)cc3)sc2c1 | 102% | 105% | 97.4% | 82.1% | 98.4% | 111% | 105% |
| CC(C)[O-].CC(C)[O-].CN(CCN(C)Cc1cc(F)cc(F)c1[O-])Cc1cc(F)cc(F)c1[O-].[Ti+4] | -1.16% (active) | -24.5% (active) | 0.502% (active) | -42.2% (active) | -0.794% (active) | 57% | -30.7% (active) |
| c1ccc2cc(C[n+]3ccn(CCCCCCCn4cc[n+](Cc5ccc6ccccc6c5)c4)c3)ccc2c1 | 16.7% | 32.7% | 74.2% | 35.1% | 32.7% | 49.3% | 28.7% |
| CC(C)C/C(=N\NC(=O)c1ccncc1)c1cc(Cl)ccc1O | -1.24% (active) | 32.4% | 31.1% | 5.38% (active) | 0.442% (active) | 28.1% | 25.8% |
| COc1cc(/C=C2\COc3ccc(O)cc3C2=O)cc(OC)c1 | 66.1% | 20.1% | 2.07% (active) | 8.22% (active) | 0.249% (active) | 109% | 17.4% |
| COc1cc(OC)c2sc(-c3ccc(-n4cncc4-c4ccc(N)cc4)cc3)nc2c1 | 82.4% | 62.9% | 91.2% | 63.4% | 70.2% | 96.2% | 64.1% |
| CCn1c2c(c3ccccc31)SC1c3cccn3CCN1C2=S (centres undefined) | 140% | 91.5% | 95.2% | 53.8% | 98.2% | 99.6% | 96.4% |
| CCC(O)C(C)(C)C (centres undefined) | 108% | 105% | 101% | 113% | 106% | 106% | 113% |
| O=C(/C(=N/O)S(=O)(=O)c1ccccc1)c1cccs1 | 103% | 105% | 117% | 98% | 96.4% | 93.2% | 107% |
| COc1ccc(OC)c(/C=C/c2nc(=S)n(-c3ccc(Cl)cc3)[nH]2)c1 | 67.2% | -10.3% (active) | 50.4% | 32% | 29.6% | 45.6% | 40.9% |
| C/C(=C\CCc1ccsc1)CC/C=C(\C)CCCN1CCN(CCO)CC1 | 30.1% | 41% | -11.4% (active) | 26.3% | 26% | 19.8% | 27.1% |
| CC(=O)Oc1ccc(C2OC(c3ccc4ccccc4c3OC(C)=O)=NN2C(C)=O)c(OC(C)=O)c1 (centres undefined) | 31% | 33.6% | 32% | 15.6% | 20.6% | 29.9% | 19.7% |
